Assay results reported in the supplement of paper PMC8285479.
Structures can show the parent of a compound that is named as a salt. ± gives the standard deviation of the averaged measurements. Whole data set: some 1,900 compounds, median “normalised cell viability (NPI; 0 = phenylarsine oxide control, 1 = DMSO control)” near 1, cut for the lowest 2% near 0.039. The full list was thinned out, with the lowest values kept by preference.

System: NCI-H1944
Test: normalised cell viability (NPI; 0 = phenylarsine oxide control, 1 = DMSO control) (fraction of DMSO control); NCI-H1944 is a non-small cell lung cancer line; higher = more viable cells (less compound toxicity)
Conditions: 6 days
[1] = glucocorticoid arm: hydrocortisone 2.75 uM co-treatment, compound 1 µM
[2] = glucocorticoid arm: hydrocortisone 2.75 uM co-treatment, compound 5 µM
[3] = glucocorticoid arm: hydrocortisone 2.75 uM pre-treated 2 days and continued, compound 1 µM
[4] = glucocorticoid arm: hydrocortisone 2.75 uM pre-treated 2 days and continued, compound 5 µM
[5] = glucocorticoid arm: vehicle, compound 1 µM
[6] = glucocorticoid arm: vehicle, compound 5 µM
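Further: CTB read-out in 384-well plates, triplicate wells, NPI normalised per plate against 1 µM phenylarsine oxide (0) and 0.1% DMSO (1) controls.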

Row | Compound | normalised cell viability [1] | normalised cell viability [2] | normalised cell viability [3] | normalised cell viability [4] | normalised cell viability [5] | normalised cell viability [6]
1 | COc1cc(C(O)CN)ccc1O (racemic) [(±)-Normetanephrine hydrochloride] | 0.9973 ± 0.0025 | 1.01 ± 0.021 | 1.01 ± 0.01 | 0.867 ± 0.27 | 0.9953 ± 0.0045 | 1 ± 0.016
2 | C[C@H]1OC[C@@H](C[N+](C)(C)C)O1 [(+)-cis-Dioxolane] | 1.017 ± 0.0058 | 1.02 ± 0.01 | 1 ± 0.018 | 1.04 ± 0.081 | 1.01 ± 0.01 | 1.006 ± 0.0063
3 | COc1ccc2c3c1O[C@H]1C(=O)CC[C@@]4(O)C(C2)N(CC2CC2)CCC314 (stereo partly specified) [3-Methoxynaltrexone hydrochloride] | 0.9917 ± 0.0068 | 0.99 ± 0.018 | 0.985 ± 0.013 | 1.02 ± 0.07 | 0.9977 ± 0.0025 | 0.998 ± 0.013
4 | c1ccc(C2(c3ccccc3)CC2C2=NCCN2)cc1 (stereo unspecified) [Cibenzoline succinate] | 0.992 ± 0.013 | 0.994 ± 0.027 | 1.003 ± 0.0058 | 1.02 ± 0.078 | 1.007 ± 0.0058 | 1.01 ± 0.01
5 | CN1CCCCC1Cn1cc(C(=O)c2cc([N+](=O)[O-])ccc2I)c2ccccc21 (stereo unspecified) | 1.02 ± 0.015 | 0.99 ± 0.026 | 1.04 ± 0.01 | 1.01 ± 0.029 | 1.013 ± 0.0058 | 1.001 ± 0.0081
6 | CCCN1CC[C@@H]2c3cc(O)ccc3CC[C@@H]21 (racemic) [cis(+/-)-8-OH-PBZI hydrobromide] | 0.993 ± 0.011 | 0.975 ± 0.021 | 1.01 | 1.02 ± 0.092 | 0.9937 ± 0.0071 | 1.007 ± 0.0058
7 | C[C@H]1CNCCc2ccc(Cl)cc21 [Lorcaserin HCl] | 1.003 ± 0.0064 | 1.02 ± 0.029 | 1 ± 0.019 | 1.02 ± 0.029 | 1.003 ± 0.0061 | 0.998 ± 0.0035
8 | N[C@@H](Cn1ccc(=O)[nH]c1=O)C(=O)O [S(-)-Willardiine] | 1.007 ± 0.0058 | 1.023 ± 0.0058 | 0.847 ± 0.28 | 1.02 ± 0.015 | 1.002 ± 0.007 | 1.007 ± 0.0058
9 | c1ccc2c(c1)[I+]c1ccccc1-2 [Diphenyleneiodonium chloride] | 0.45 ± 0.015 | 0.0556 ± 0.0019 | 0.649 ± 0.014 | 0.0883 ± 0.044 | 0.232 ± 0.015 | 0.00555 ± 0.0077
10 | CN1CC[C@]2(CCN3CCc4c(oc5ccccc45)[C@@H]3C2)N(C)C1=O | 1.003 ± 0.0058 | 0.974 ± 0.015 | 1.01 | 0.889 ± 0.24 | 1.013 ± 0.0058 | 1.02 ± 0.015
11 | CCN(CC)C(=O)N[C@H]1C[C@@H]2c3cccc4[nH]cc(c34)C[C@H]2N(C)C1 [S(+)-Terguride] | 0.989 ± 0.011 | 1.01 ± 0.02 | 0.79 ± 0.37 | 0.996 ± 0.016 | 0.9953 ± 0.0015 | 0.993 ± 0.0056
12 | CCCn1c(C)c(C(=O)c2cccc3ccccc23)c2ccccc21 | 1.001 ± 0.0083 | 1.03 ± 0.023 | 1.007 ± 0.0058 | 1.06 ± 0.09 | 0.9977 ± 0.004 | 1.01 ± 0.023
13 | Cc1c(C(=O)c2cccc3ccccc23)c2cccc3c2n1[C@H](CN1CCOCC1)CO3 [( R)-(+)-WIN 55,212-2 mesylate] | 1.004 ± 0.01 | 0.0209 ± 0.0039 | 1.01 ± 0.029 | 0.016 ± 0.002 | 1.013 ± 0.0058 | 0.00693 ± 0.00096
14 | CCC(=O)CCCCC[C@@H]1NC(=O)[C@H]2CCCCN2C(=O)[C@H]([C@@H](C)CC)NC(=O)[C@H](Cc2cn(OC)c3ccccc23)NC1=O [Apicidin] | 0.387 ± 0.16 | 0.954 ± 0.041 | 0.644 ± 0.15 | 0.983 ± 0.03 | 0.0476 ± 0.028 | 0.96 ± 0.022
15 | CCS(=O)(=O)Nc1cccc(C(=C2CCCCC2)c2cnc[nH]2)c1 | 1.006 ± 0.0063 | 1.04 ± 0.015 | 1.01 ± 0.011 | 1.04 ± 0.028 | 0.985 ± 0.013 | 0.9933 ± 0.0061
16 | CN1CC[C@@]2(C)c3cc(O)ccc3N(C)C12 (single isomer, unassigned; (-)) [(-)-Eseroline fumarate] | 0.9967 ± 0.0058 | 0.972 ± 0.013 | 1.03 ± 0.045 | 0.971 ± 0.011 | 0.9967 ± 0.0042 | 0.996 ± 0.012

Row | Compound | normalised cell viability [1] | normalised cell viability [2] | normalised cell viability [3] | normalised cell viability [4] | normalised cell viability [5] | normalised cell viability [6]
17 | CCn1cnc2c(Nc3cccc(Cl)c3)nc(N[C@@H]3CCCC[C@@H]3N)nc21 | 0.783 ± 0.025 | 0.0569 ± 0.018 | 1.01 ± 0.011 | 0.182 ± 0.0028 | 0.321 ± 0.043 | 0.0192 ± 0.0037
18 | C[C@H](N)CN1CCc2ccc(Br)cc21 [VER-3323 hemifumarate salt] | 1.001 ± 0.0085 | 1.01 ± 0.024 | 1 ± 0.011 | 1.05 ± 0.021 | 0.9897 ± 0.0015 | 1 ± 0.015
19 | C[C@H]1O[C@@H](C[N+](C)(C)C)CS1 | 1.013 ± 0.0058 | 1.007 ± 0.0058 | 1 | 1 ± 0.024 | 0.9857 ± 0.0046 | 0.9857 ± 0.0038
20 | CC12CCC3C(CCC4=C(O)C(=O)CCC43C)C1CCC2=O (stereo unspecified) [4-Androsten-4-ol-3,17-dione] | 0.9977 ± 0.0021 | 0.9747 ± 0.0093 | 0.999 ± 0.001 | 1 ± 0.011 | 0.995 ± 0.015 | 1.003 ± 0.0061
21 | Cc1c(N)nc([C@H](CC(N)=O)NC[C@H](N)C(N)=O)nc1C(=O)N[C@H](C(=O)N[C@H](C)[C@@H](O)[C@H](C)C(=O)N[C@H](C(=O)NCCc1nc(-c2nc(C(=O)NCCC[S+](C)C)cs2)cs1)[C@@H](C)O)[C@@H](OC1OC(CO)C(O)C(O)C1OC1OC(CO)C(O)C(OC(N)=O)C1O)c1cnc[nH]1 (stereo partly specified) [Bleomycin sulfate] | 0.669 ± 0.048 | 0.196 ± 0.017 | 0.9903 ± 0.0051 | 0.637 ± 0.034 | 0.142 ± 0.024 | 0.0339 ± 0.0093
22 | CCC1(c2ccc(N)cc2)CCC(=O)NC1=O (racemic) [(±)-p-Aminoglutethimide] | 0.997 ± 0.0052 | 1.01 | 0.866 ± 0.23 | 1 ± 0.027 | 1.006 ± 0.0063 | 1
23 | CN[C@@H]1C[C@@H](c2ccc(Cl)c(Cl)c2)c2ccccc21 [Indatraline hydrochloride] | 1 ± 0.0095 | 0.931 ± 0.02 | 1.02 ± 0.021 | 1.04 ± 0.084 | 1.01 | 1.03 ± 0.05
24 | C[Se]C[C@H](N)C(=O)O [Se-(methyl)selenocysteine hydrochloride] | 1.006 ± 0.0069 | 1.02 ± 0.015 | 1 | 0.859 ± 0.28 | 1.006 ± 0.0069 | 1.01 ± 0.016
25 | C=C(C)[C@H]1Cc2c(ccc3c2O[C@@H]2COc4cc(OC)c(OC)cc4[C@@H]2C3=O)O1 [Rotenone] | 0.627 ± 0.064 | 0.39 ± 0.013 | 0.969 ± 0.016 | 0.685 ± 0.094 | 0.22 ± 0.011 | 0.115 ± 0.019
26 | C=CCc1ccccc1OCC(O)CNC1(C)CCC(C(C)(C)NC(=O)CBr)CC1 (stereo unspecified) [Bromoacetyl alprenolol menthane] | 0.9893 ± 0.0093 | -0.000605 ± 0.0006 | 0.994 ± 0.016 | 0.0027 ± 0.0058 | 0.978 ± 0.004 | -0.000518 ± 0.00015
27 | C1CN1c1nc(N2CC2)nc(N2CC2)n1 [Triethylenemelamine] | 1.023 ± 0.0058 | 0.775 ± 0.022 | 1.017 ± 0.0058 | 0.989 ± 0.015 | 0.993 ± 0.0082 | 0.273 ± 0.028
28 | C=CCN(C1=NCCN1)c1c(Cl)cccc1Cl [Alinidine] | 0.999 ± 0.012 | 0.992 ± 0.016 | 1.02 ± 0.049 | 1 ± 0.021 | 0.9973 ± 0.0031 | 0.9913 ± 0.0035
29 | O=C1C=CC(=O)C=C1 [p-Benzoquinone] | 1.007 ± 0.0058 | 1.01 ± 0.012 | 1.006 ± 0.0075 | 0.999 ± 0.03 | 1.01 ± 0.012 | 0.999 ± 0.011
30 | Cc1nc(-c2ccc(-c3ccc(C(=O)N4CCc5cc6c(cc54)C4(CCN(C)CC4)CO6)cc3)c(C)c2)no1 | 0.994 ± 0.0066 | 0.356 ± 0.53 | 1.02 ± 0.02 | 1.1 ± 0.021 | 0.994 ± 0.014 | 0.00588 ± 0.0059
31 | CC1C2Cc3ccc(O)cc3C1(C)CCN2CC1CC1 (single isomer, unassigned; (+)) [(+)-Cyclazocine] | 1.001 ± 0.0085 | 1.003 ± 0.0058 | 1 ± 0.01 | 0.978 ± 0.013 | 1.01 | 0.9993 ± 0.0095
